Calls of active or inactive are those of the source. The rule behind the calls is not given here.

Pantothenate synthetase (Mycobacterium tuberculosis (strain ATCC 25618 / H37Rv)), sequence (P9WIL5 whole entry, looked up): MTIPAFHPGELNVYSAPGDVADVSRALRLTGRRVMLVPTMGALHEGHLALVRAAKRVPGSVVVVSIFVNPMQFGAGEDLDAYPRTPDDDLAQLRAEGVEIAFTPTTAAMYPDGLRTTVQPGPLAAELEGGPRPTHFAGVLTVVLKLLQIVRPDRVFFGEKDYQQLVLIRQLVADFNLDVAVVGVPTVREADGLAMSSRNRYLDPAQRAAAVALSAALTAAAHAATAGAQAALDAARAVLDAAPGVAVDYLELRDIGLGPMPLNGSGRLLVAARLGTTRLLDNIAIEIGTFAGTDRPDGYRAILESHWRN

The assay has as its target Pantothenate synthetase (Mycobacterium tuberculosis (strain ATCC 25618 / H37Rv)) (UniProt P9WIL5). Kind of assay: Coupled enzyme confirmation of inhibitors against recombinant Mtb PanC (AID 375).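 Note: 0% = full reaction with vehicle and 100% = no enzyme background.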 As to conditions: coupled enzyme assay; at 10 µM, stronger effect = higher value.
What is called inhibition is the share of the control response that was lost under treatment. `Cn1c(Cc2ccccc2)nnc1SCC(=O)c1ccc(Br)s1`: the inhibition is 0% (inactive). With `CC(=O)Nc1ccc(N=Cc2ccc[nH]2)cc1`, the inhibition is 0% (inactive).

In the case of `Cn1c(SCCN2CCCCC2)nnc1-c1ccccc1Br`, the inhibition is 0% (inactive). The same measure for `CN(Cc1ccccc1)C(=O)c1ccccc1NC(=O)c1ccco1`: 0% (inactive). In the case of `O=C(NCC1CCCCN1)c1cc(OCC(F)(F)F)ccc1OCC(F)(F)F` (stereo not given), the inhibition was 3% (inactive). With `O=C(Cn1cnc2sc(-c3ccccc3)cc2c1=O)N1CCOCC1`, the inhibition was 9% (inactive). With `COc1ccc2[nH]c(=O)c(CN(Cc3cccs3)S(=O)(=O)c3cccc4nsnc34)cc2c1`, the inhibition was 0% (inactive). The same measure for `CCOC(=O)c1ccc(NC(=O)COc2ccc(-n3cnnn3)cc2)cc1`: 0% (inactive). In the case of `CCOC(=O)N1CCC(NC(=O)c2cnn3ccccc23)CC1`, the inhibition is 0% (inactive). In the case of `COC(=O)c1cccc(Nc2cc(C)nc(-c3ccccc3O)n2)c1`, the inhibition was 1% (inactive).

On to `Cc1cccc(C2CC(c3ccc(Br)cc3)Nc3nc(N)nn32)c1` (stereo not given), for which the inhibition was 0% (inactive). Next, `CCC(=O)N(CCCN(C)C)c1nc(-c2cc(OC)ccc2OC)cs1`: 6% (inactive); `CC(C)(C)c1ccccc1NC(=O)c1cccnc1`: 10% (inactive); `CCn1c(=O)n(CC(=O)N(C)Cc2ccccc2)c(=O)c2ccccc21`: 12% (inactive). `O=C(Nc1ccccn1)NC(C(F)(F)F)C(F)(F)F`: the inhibition was 0% (inactive). Regarding `CCOc1cccc(C(=O)N(Cc2ccco2)C2CCS(=O)(=O)C2)c1` (stereo not given), the inhibition is 6% (inactive). The same measure for `Cc1nc2c(=O)oc3ccccc3c2n1-c1ccccc1`: 0% (inactive); for `OC1C[N+]2(CCCCC2)C1`: 0% (inactive). On to `CC(C)(O)C1=NOC(c2ccccc2)C1` (stereo not given), for which the inhibition is 0% (inactive). For the molecule `CC1CCN(Cc2nc3c(c(=O)n(C)c(=O)n3C)n2Cc2cccc3ccccc23)CC1`, the inhibition was 0% (inactive). As to `CCCN1CCN(C(=O)Cn2c(=O)oc3cc(S(=O)(=O)NCc4ccccc4)ccc32)CC1`, the inhibition is 3% (inactive). Regarding `CSc1ccccc1NC(=O)C1CCCO1` (stereo not given), the inhibition was 7% (inactive). As to `COc1ccc(C2C3=C(OC(C)=O)c4ccccc4C3=Nc3c2c(=O)n(C)c(=O)n3C)cc1` (stereo not given), the inhibition is 2% (inactive). In the case of `c1cncc(-c2nc3c4ccccc4nc(N4CCC(N5CCCCC5)CC4)n3n2)c1`, the inhibition is 0% (inactive). Next, `CC1N=C2c3ccccc3N=C(SCc3cc(=O)n4cc(Cl)ccc4n3)N2C1=O` (stereo not given): 2% (inactive); `Cc1nc2ccc(NC(=O)N3CCOCC3)cc2s1`: 4% (inactive). Regarding `Cc1cc(C(F)(F)F)nn1Cc1ccc(C(=O)NCc2ccco2)o1`, the inhibition was 0% (inactive). For `c1ccc2c(c1)[nH]c1c(N3CCC4(CC3)OCCO4)ncnc12`, the inhibition was 0% (inactive). Consider `Cc1nc2sc(C(c3cccc(F)c3)N3CCN(C(=O)c4ccco4)CC3)c(O)n2n1` (stereo not given), for which the inhibition was 0% (inactive). For the molecule `COCCOc1nc2ccccc2nc1C`, the inhibition was 0% (inactive).

Consider `Cc1cccc(-n2nc3c(c2NC(=O)CCC2CCCCC2)CS(=O)C3)c1C` (stereo not given), for which the inhibition was 3% (inactive).

As to `Cc1cc(N2CCOCC2)nc2ccc(NC(=O)C3CCC(C)CC3)cc12` (stereo not given), the inhibition is 0% (inactive). For the molecule `COc1ccc(S(=O)(=O)n2nc(OC(=O)c3ccc(C)cc3)cc2N)cc1`, the inhibition was 5% (inactive). Regarding `CCCCCCc1ccc(-c2ncc(N)cn2)cc1`, the inhibition is 0% (inactive). Next, `N#Cc1c(NC(=O)CSc2nc(N)cc(=O)[nH]2)sc2c1CCCCCC2`: 0% (inactive); `Nc1nc(Cl)nc2c1ncn2[C@H]1C[C@H](O)[C@@H](CO)O1`: 0% (inactive). Consider `CCOC(=O)c1ccc(NS(=O)(=O)c2ccc3c(c2)oc(=O)n3C)cc1`, for which the inhibition was 0% (inactive). For `CCc1nn2c(=O)cc(CSc3nc4sc5c(c4c(=O)n3C)CCCC5)nc2s1`, the inhibition was 0% (inactive). For `O=C(CCn1cccc1)N1CCc2ccccc21`, the inhibition is 0% (inactive). Next, `COc1ccc(CC(NC(C)=O)C(=O)N2CCN(C(=O)N(C(C)C)C(C)C)CC2)cc1` (stereo not given): 0% (inactive).

Values taken from PubChem BioAssay.
